uPA surface inh = inhibitors of cell surface uPA generation. cell surface uPA generation assay, qHTS. 330,000 tested, 0.31% active. AID 540303. Potency, µM (series often up to 38.3 µM), most hits filed as inhibitors; active = well fitted inhibition curve with a large enough effect; inconclusive = small, poorly fitted or top-dose-only effect; inactive = no such curve, though single readings can be large or run the other way; tested in mouse RAW 264.7 cells; also: nearly all actives have a fitted effect of over 55% in size
Chronic BCR inh = blocks chronic active B-cell receptor signaling. ABC-DLBCL IkBa-CBG/CBR reporter, luminescence ratio, 4 h. Potency, µM (series often up to 46.1 µM), actives largely listed as inhibitors. 340,000 tested, 0.05% active; active = well fitted inhibition curve with a large enough effect in the signal ratio, with a control signal flat, not every such curve was filed as active; inconclusive = small, poorly fitted or top-dose-only effect, or effect the other way, or a change in a side signal; the % refers to the signal ratio
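TMD8 ABC-DLBCL cells carrying doxycycline-inducible green luciferase fused to IkappaBalpha plus unfused red luciferase were exposed to compounds (up to 46 uM) for 4 hrs at 37C. Activity came from the overlap-corrected green/red luminescence ratio.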
Mito fusion act = inhibitors of mitochondrial division or activators of mitochondrial fusion; S. cerevisiae fusion-defective mutant growth rescue, CellTiterGlo 48 h; Potency, µM (top dose mostly 46.1 µM), hits mostly activators; 320,000 tested, 0.23% active; AID 485298; also: nearly all actives have a fitted effect of over 45% in size
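Luminescent cell viability in 1536-well qHTS format served as the measure of rescued growth in ts fusion-mutant S. cerevisiae cultured on non-fermentable YPEG for 48 hours at 37C.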
a7 integrin act = integrin-mediated muscular dystrophy alleviation activation; alpha7betagal myoblasts, beta-gal FDG fluorescence, 48 h; Potency, µM (titrated, usually from 38.3 µM), hits mostly activators; 350,000 tested, 0.064% active; also: nearly all actives have a fitted effect of over 60% in size
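alpha7betagal+/- myoblasts (passage 13, 250/well) treated 48 h at 37C with compounds at 1:260 dilution of DMSO stock. Lysed, then beta-galactosidase activity read as FDG fluorescence (ex 480/em 540) after 30 min, with pre-read for autofluorescence.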
VP16 counter = Gal4-VP16 reporter inhibition counter-screen. Drosophila S2 Gal4-VP16 UAS-luciferase, luminescence, 20 h. 310,000 tested, 3.5% active. AID 2546. Potency, µM (highest dose often 53.6 µM), actives largely listed as inhibitors;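 also: Gal4-VP16 expression switched on by copper sulfate through the metallothionein promoter; nearly all actives have a fitted effect of over 50% in size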
RORg inh = inhibitors of mouse ROR gamma transcriptional activity; Potency, µM (series often up to 53.6 µM), actives largely listed as inhibitors; P51450; 310,000 tested, 5.4% active; Drosophila S2 Gal4-RORgamma UAS-luciferase reporter, 20 h; also: nearly all actives have a fitted effect of over 60% in size
Target sequence (P51450 whole entry, looked up, the tested form may be a part): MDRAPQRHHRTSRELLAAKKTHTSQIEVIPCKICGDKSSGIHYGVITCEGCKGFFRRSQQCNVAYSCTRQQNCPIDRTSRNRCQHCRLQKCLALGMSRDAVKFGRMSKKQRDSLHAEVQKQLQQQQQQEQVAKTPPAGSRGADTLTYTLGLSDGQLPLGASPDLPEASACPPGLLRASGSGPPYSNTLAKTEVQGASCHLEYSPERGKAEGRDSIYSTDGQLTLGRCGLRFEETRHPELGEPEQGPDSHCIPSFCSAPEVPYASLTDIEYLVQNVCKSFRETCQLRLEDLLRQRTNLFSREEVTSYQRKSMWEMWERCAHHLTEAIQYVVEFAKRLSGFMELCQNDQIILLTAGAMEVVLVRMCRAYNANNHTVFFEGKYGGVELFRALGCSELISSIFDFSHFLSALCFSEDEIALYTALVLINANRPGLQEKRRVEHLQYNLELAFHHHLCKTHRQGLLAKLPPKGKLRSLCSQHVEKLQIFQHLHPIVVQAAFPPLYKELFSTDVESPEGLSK
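Compounds are pin-transferred onto Drosophila Schneider cells expressing a copper-inducible Gal4–ROR gamma transactivation domain fusion. After 1 hr, copper sulfate is added to 700 uM final; luciferase is read 20 hr later.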
A number is an active result; – = inactive; ? = inconclusive; · = no result given; ! = not confirmed by another sample; [ ] = remark or other dose. Only some compounds are listed: those with a hit (about 5.5% of all), similar ones and a draw of the others. Unless noted, calls follow the shape of the dose curve; as a rule, active = well fitted curve in the direction sought with a large enough effect; inconclusive = small, poorly fitted or top-dose-only effect, or another doubt; inactive = no such curve, though single readings can be large; an effect the other way counts as inactive or inconclusive.

SMILES | uPA surface inh | Chronic BCR inh | Mito fusion act | a7 integrin act | VP16 counter | RORg inh
N#Cc1ccc(CN2CC[C@@]3(CCCN(C(=O)c4cccc(F)c4)C3)C2)cc1 | · | · | · | · | – | –
Cc1ccccc1NC(=S)NC(C)C(c1cccs1)N1CCOCC1 (stereo not given) | – | – | – | – | 22.4µM | 2.82µM
COc1ccc(OC)c(NC(=O)c2csc(Cl)c2OC)c1 | – | – | 10µM | – | – | –
O=C(N/N=C/c1c(O)ccc2ccccc12)c1cccnc1 | – | ? | – | – | 13µM | 10µM
Cc1cc(N/N=C/c2ccc(O)cc2O)c2ccccc2n1 | – | – | – | – | ? | ?
CC(C)Oc1ccc2c(=O)c(-c3ccccc3)coc2c1 | – | ? | 25µM! | · | ? | –
O=C(N/N=C/c1cccnc1)c1cc(Br)ccc1O | ? | ? | – | – | – | ?
Oc1ccc(CNCc2ccc3c(c2)OCO3)c2cccnc12 | · | 14.6µM | – | · | · | ·
COc1ccc(OC)c(NC(=S)NCCC(c2ccccc2)c2ccccc2)c1 | – | · | · | – | · | ·
COCCN(CCOC)S(=O)(=O)c1ccc(C(=O)Nc2nnc(COC)o2)cc1 | – | – | – | – | – | ?
O=C(/C=C/c1cc(Br)ccc1F)OCC(=O)N1CCCC1 | – | – | – | – | · | ·
CCOC(=O)C1=C(COC(=O)CNS(=O)(=O)c2c(F)cc(F)cc2Br)NC(=O)NC1C (stereo not given) | – | · | · | – | · | ·
Cc1ccc2cc(CN(Cc3ccco3)C(=O)NCc3ccccc3)c(=O)[nH]c2c1C | – | ? | – | – | – | –
CCOC(=O)C(C(C)=O)c1c(Br)c(O)c(O)c2c(C(=O)c3ccc(C)cc3)coc12 (stereo not given) | ? | ? | – | – | 16µM | 13µM
COc1ccc2nc(NC(=O)Nc3cccc4ccccc34)sc2c1 | – | ? | – | – | – | –
S=c1[nH]nc(-c2cccs2)n1/N=C/c1cn(-c2ccccc2)nc1-c1cccs1 | – | ? | – | – | ? | 7.9µM
Cc1ccsc1/C=N/NC(=O)c1nnn(-c2nonc2N)c1CN(C)c1ccccc1 | – | ? | – | – | 3.16µM | 3.98µM
CCOc1ccc(C(=O)Nc2cccc(C)n2)cc1 | – | ? | – | – | ? | 8.9µM
COCC(C)NC(=O)CSc1nc2ccccc2c(=O)n1CCc1ccc(S(N)(=O)=O)cc1 (stereo not given) | – | – | – | – | – | –
CCOC(=O)N1CCN(C(=O)COC(=O)CNC(=O)c2ccc(C)cc2)CC1 | – | ? | – | – | · | ·
CN(C)CCCN(C(=O)COc1ccc(Cl)cc1)c1nc2cc3c(cc2s1)OCCO3 | – | ? | – | – | · | ·
O=C(CCCC(=O)Nc1cccc(Br)c1)N/N=C/c1cc([N+](=O)[O-])ccc1O | – | – | – | – | 10µM | ?
CCc1cnc2c(c1SCC(=O)c1ccc(OC)cc1)c(=O)n(C)c(=O)n2C | · | – | · | · | · | ·
CNS(=O)(=O)c1cnccc1N1CCN(c2cccc(Cl)c2)CC1 | – | · | – | – | – | –
O=C(CCCc1nc2ccccc2s1)N1CCN(c2ccccc2)CC1 | – | – | – | – | 4µM | –
SMILES | uPA surface inh | Chronic BCR inh | Mito fusion act | a7 integrin act | VP16 counter | RORg inh
O=[N+]([O-])c1c(NCCCO)cc(N2CCN(Cc3ccc4c(c3)OCO4)CC2)c2nonc12 | – | – | – | – | 3.5µM | 5µM
CC(C)(C)c1csc(N/N=C/c2ccc(O)cc2)n1 | ? | – | – | – | 1µM | 0.56µM
Cc1ccnc(NC(c2cccnc2)c2ccc3cccnc3c2O)c1 (stereo not given) | – | ? | – | – | ? | 3.16µM
CCc1ccc2oc(-c3cccc(N)c3)nc2c1 | – | ? | – | – | 14.1µM | 10µM
CC(C)C(=O)NC(c1ccc(Cl)cc1Cl)c1ccc2cccnc2c1O (stereo not given) | ? | – | – | – | 3.2µM | 4.5µM
O=C(COc1ccccc1)Nc1nnc(-c2ccco2)o1 | – | ? | – | – | ? | 15.8µM
CC1CC1C(=O)Nc1nc(-c2ccccn2)cs1 (stereo not given) | – | ? | – | – | ? | 11µM
CCOC(=O)c1c(C)[nH]c(N=Nc2cccc(OC)c2)c1C | – | – | – | – | – | 4µM
COc1ccc(-n2c(=S)[nH]c3cc(C(=O)NCc4ccco4)ccc3c2=O)c(OC)c1 | – | – | – | – | – | ?
O=C(/C=C/c1ccc(O)cc1)c1cccs1 | · | · | · | · | – | 14µM
COc1ccc(NC(=O)CSc2nc(C)cs2)c([N+](=O)[O-])c1 | – | ? | · | – | · | ·
CN(Cc1ccccc1)S(=O)(=O)c1ccc(N2CCOCC2)nc1 | – | – | – | – | – | ?
Cc1ccccc1N1C(=O)c2cc(N)ccc2N/C1=C\F | · | · | · | · | – | –
CCOc1ccc(/C=C2\SC(=S)N(CC(=O)N(CCO)C(C)(C)C)C2=O)cc1 | – | – | – | – | 11.2µM | 7.08µM
CSc1cccc(NC(=S)NN(C)C)c1 | – | – | – | – | 10µM | 3.16µM
N/C(=N\OC(=O)c1cccc(Cl)c1)c1ccccn1 | – | ? | – | – | ? | ?
CC(C)(C)c1ccc(NC(=O)N2CCN(c3ccc([N+](=O)[O-])cn3)CC2)cc1 | – | – | – | – | ? | –
C=CCN1C(=O)/C(=C/C(=O)OC)S/C1=N\NC(=O)c1ccccc1 | – | – | – | – | 17.8µM | 7.94µM
COc1cccc(/C=N/NC(=S)NC2CC3CC2C2C=CCC32)c1O (stereo not given) | – | ? | – | – | ? | 8.91µM
COC(=O)c1sccc1NC(=O)Nc1cc(C)ccc1OC | – | ? | – | – | – | –
O=C(Oc1cccc2cccnc12)c1ccc(N2C(=O)C3C4CCC(C4)C3C2=O)cc1 (stereo not given) | – | ? | – | – | 5.01µM | 2.82µM
CCOC(=O)CC1CCCCN1C(=O)CCCn1nnnc1CN1CCC(C)CC1 (stereo not given) | – | – | – | – | – | –
CCOC(=O)c1cnc(-n2nc(C)cc2C)nc1NCCO | · | – | – | – | – | ?
CC(C)(C)C#CCn1c(/C=[N+](\[O-])C2CCCCC2)nc2ccccc21 | ? | – | – | – | – | 10µM
COc1ccc(Nc2nc3ccccc3c(=O)s2)c(OC)c1 | – | – | – | – | ? | ?
SMILES | uPA surface inh | Chronic BCR inh | Mito fusion act | a7 integrin act | VP16 counter | RORg inh
Cc1nc2cc(NC(=O)CCS(=O)(=O)c3ccccc3)ccc2s1 | – | ? | – | – | ? | 16µM
CC(=O)Nc1ncnc2c1c(-c1ccc(Cl)cc1)nn2C(C)(C)C | – | ? | – | – | – | ?
CC(C)c1nc2ccccc2n1CC(O)COC1CCCCC1 (stereo not given) | – | ? | – | – | – | –
CCCCCC(=O)NC(=S)Nc1ccc(N2CCOCC2)cc1 | – | ? | – | – | 2.2µM | 1.3µM
CCC(=O)c1ccc(N2CCN(C(=O)c3ccccc3Br)CC2)c(F)c1 | – | – | – | – | ? | –
Cc1onc(-c2ccccc2)c1C(=O)OCC(=O)N(CC(C)C)c1c(N)n(Cc2ccccc2)c(=O)[nH]c1=O | – | – | – | – | · | ·
C=C1C(=O)O[C@@H]2[C@H]3O[C@]3(C)CCC=C(C)CC[C@@H]12 | · | · | – | · | ? | 7.1µM
O=C(Nc1nnc(CSCc2ccc(Cl)cc2)s1)c1cccc([N+](=O)[O-])c1 | – | ? | – | – | 10µM | 11µM
COc1ccc(-c2c(-c3ccc(O)cc3O)n[nH]c2C(F)(F)F)cc1 | – | ? | – | – | 10µM | –
CSc1nnc(NC(=O)C23CC4CC(CC(C4)C2)C3)s1 | – | – | – | – | ? | 18µM
